# This is a sample that favours compounds with a hit; in the whole collection about 5.2% have one here.
# Tau fibril FP: qHTS for Inhibitors of Tau Fibril Formation, Fluorescence Polarization. K18 P301L tau heparin fibrillization, Alexa594 FP, 6 h. Potency, µM (titrated, usually from 57.7 µM), for the others: at the top dose activity, negative = inhibition, actives largely listed as inhibitors. hit rate 0.39% among 280,000. AID 1468, 2008; note: potency is the fitted concentration of half-maximal effect; nearly all actives have a fitted effect of over 55% in size
# Target sequence (P10636 561-689 P618L limits assumed): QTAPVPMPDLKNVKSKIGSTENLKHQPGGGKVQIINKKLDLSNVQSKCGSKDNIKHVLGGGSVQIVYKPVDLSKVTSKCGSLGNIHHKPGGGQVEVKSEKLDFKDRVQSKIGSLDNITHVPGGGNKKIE
#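 Read-out: fluorescence polarization of Alexa 594-labeled tau (0.24 uM), 555 nm excitation, 632 nm emission. Mixtures held 15 uM unlabeled K18 P301L, compound and 20 uM heparin, pH 7 acetate buffer, incubated 6 hr at 37 C.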
# Tau ThT inhib: qHTS for Inhibitors of Tau Fibril Formation, Thioflavin T Binding | recombinant tau K18 P301L, heparin-induced fibrillization, ThT fluorescence | Potency, µM (titrated, usually from 57.4 µM), without a hit: at the top dose activity, negative = inhibition, usual class: inhibitors | hit rate 2.1% among 270,000 | AID 1460, 2008; note: potency is the fitted concentration of half-maximal effect; nearly all actives have a fitted effect of over 55% in size
#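 Recombinant human tau K18 fragment […] carrying P301L, 15 uM unlabeled plus 0.24 uM Alexa 594-labeled, was fibrillized with 20 uM heparin in 100 mM sodium acetate pH 7 for 6 hr at 37 C; 30 uM ThT fluorescence read after 1 hr.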
# Sfp PPTase inh: qHTS Assay for Inhibitors of Bacillus subtilis Sfp phosphopantetheinyl transferase (PPTase) | AID 1490, 2009 | Biochemical Sfp PPTase activity, qHTS | hit rate 3.5% among 310,000 | Potency, µM, for inactives: largest response in the series, negative = inhibition, usual class: inhibitors | 4'-phosphopantetheinyl transferase ffp (Bacillus subtilis), Q9F4F7;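 note: the enzyme is Sfp with the accession as filed and its product quenches rhodamine fluorescence; potency is the fitted concentration of half-maximal effect; 0% = enzyme reaction without inhibitor and -100% = no enzyme wells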
#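 Reaction rates are the 30-min fluorescence difference (ex 525, em 598 nm) in wells containing 15 nM Sfp, 5 uM rhodamine-CoA and 12.5 uM BHQ-2-YbbR at pH 7.6 with 10 mM MgCl2.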
# Tau fluor counter: Counterscreen qHTS for Inhibitors of Tau Fibril Formation, Fluorescence Polarization; Potency, µM (doses to about 57.7 µM), for inactives: at the top dose activity change, negative = decrease; tau K18 P301L (four-repeat tau fragment) Alexa594 fluorescence, heparin fibrillization; AID 1463, 2008; hit rate 0.93% among 280,000; note: potency is the fitted concentration of half-maximal effect; nearly all actives have a fitted effect of over 55% in size
#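 Human K18 P301L tau (15 uM unlabeled plus 0.24 uM Alexa 594-labeled, final) in 100 mM sodium acetate pH 7 was mixed with compound and 20 uM heparin and incubated 6 hr at 37 C.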
# FBPA coupling cs: qHTS Assay for Inhibitors of Fructose-1,6-bisphosphate Aldolase from Giardia Lamblia: Coupling assay counterscreen. coupling enzyme system counterscreen, AmpLite Red fluorescence. activity change, negative = inhibition, % at 58.2 µM, hits read low. hit rate 0.67% among 290,000; in the data active = activity change below about -30%
#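 First, compound is pin-transferred into glyceraldehyde-3-phosphate coupling-enzyme reagent at 57.5 uM final and held 10 min at RT. Next, substrate, coupling system and AmpLite Red are added. After 20 min RT, fluorescence (525/598 nm) is read.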
# The depositor's hits bear a star; ? = inconclusive; nt = no result shown; [ ] = another dose, or the depositor's remark. Unless noted, calls come from the whole dose curve; as a rule, active = well fitted curve in the direction sought with a large enough effect; inconclusive = small, poorly fitted or top-dose-only effect, or another doubt; inactive = no such curve, though single readings can be large; an effect the other way counts as inactive or inconclusive. Unless noted, % is set by controls: 0 for no effect and ±100 for the full control effect.
SMILES,Tau fibril FP,Tau ThT inhib,Sfp PPTase inh,Tau fluor counter,FBPA coupling cs
COc1ccc(/C=C/C(=O)c2cc3cccc(OC)c3oc2=O)cc1,14%,7.1µM*,?,-22%,-3
Cc1ccc(N2C(=O)C3C4C=CC(CNC(=S)N5CCN(c6ccccc6)CC5)(O4)C3C2=O)cc1 (centres undefined),13%,-5%,13µM*,15%,-1
CC(C)CSC1=NSC2=NC(=O)/C(=C\c3coc4ccccc4c3=O)C(=N)N12,?,28µM*,-20%,?,8
Cc1cc(OCCCSc2nc(-c3ccc(C(C)(C)C)cc3)nc3cc(=O)[nH]n23)ccc1Cl,-6%,-17%,nt,-6%,nt
CCOc1ccc(NS(=O)(=O)c2ccc(NC(=O)N3CCCC3)cc2)cc1,-8%,2%,nt,-5%,nt
O=C(COc1ccccc1[N+](=O)[O-])N/N=C/C=C/c1ccco1,-6%,?,50µM*,-19%,nt
Cc1oc2cc([N+](=O)[O-])c(O)c([N+](=O)[O-])c2c1C(=O)c1ccc(Cl)cc1,1%,18µM*,?,-24%,1
COC(=O)c1ccc2c(=O)n(CCCCCC(=O)NCc3ccc(Cl)cc3)c(=O)[nH]c2c1,?,-17%,nt,-10%,nt
Cc1cc(C)c(NC(=O)c2cc3c(=O)n4ccccc4nc3n2C)c(C)c1,2%,4%,nt,-7%,nt
COC(=O)[C@@H]1C[C@H]1[C@@H](NS(=O)(=O)c1ccc(-c2ccccc2)cc1)c1ccccc1,1%,-5%,17%,-24%,-2
Fc1ccc(-c2cnn3c(-c4ccncc4)ccnc23)cc1,3%,3.2µM*,10%,-2%,1
Cc1nc(SCC(=O)NC(=O)NC2CCCCC2)nc(C)c1C,?,9%,50µM*,-3%,2
COc1ccc(/C=C/C(=O)Nc2ccc3nc(N4CCC(C)CC4)cc(C)c3c2)cc1,13%,?,nt,4µM*[quencher],nt
COc1cccc(C(=O)Nc2c3c(nn2-c2ccc(C)cc2C)CS(=O)(=O)C3)c1OC,1%,6%,nt,3%,nt
N#CCCN1CCN(C(=S)c2ccc(-c3ccc(Cl)c(Cl)c3)o2)CC1,11%,?,50µM*,-24%,-3
CCOC(=O)c1cnc2ccc(Cl)cc2c1NCCN(C)C,11%,10%,-5%,8%,-57*
COc1ccc(Cl)cc1-c1ccc(C(=O)O)s1,6%[81.3 µM],-12%[81.4 µM],-12%,-3%[81.3 µM],15
O=C1/C(=C\c2cccc(O)c2O)SC(=S)N1Cc1ccccc1,nt,nt,40µM*,nt,1
COc1cc(C2Nc3c(F)cccc3C3C=CCC32)cc(Br)c1OC (centres undefined),-6%,?,40µM*,?,-2
COc1cc([N+](=O)[O-])ccc1-c1ccc(C(=O)Nc2ccc(NC(C)=O)cc2)o1,-6%,5µM*,10µM*,?,-5
CCOC(=O)c1ccc(NC(=S)N2CCSC2c2ccc(OC)cc2)cc1 (centres undefined),25µM*,?,-1%,?,-3
Cc1cc(-c2ccccc2)nc(N/N=C/c2ccccc2)n1,nt,nt,19%,nt,1
CCOc1ccc(NC(=O)CN(C)S(=O)(=O)c2ccc3[nH]c4c(c3c2)CCCC4)cc1,4%,-16%,nt,14µM*[quencher],nt
Cn1ncc2c(Nc3ccc(Br)cc3)nc(Nc3ccc(Br)cc3)nc21,10µM*,?,12%,?,-2
COc1cc(C(=O)Nc2ccc3oc(-c4ccccc4)nc3c2)cc(OC)c1OC,?,15%,nt,?,nt
SMILES,Tau fibril FP,Tau ThT inhib,Sfp PPTase inh,Tau fluor counter,FBPA coupling cs
COc1ccc(N=CC2=C(O)c3ccccc3C2=O)cc1,-8%,2.2µM*,13%,-14%,-1
CCc1cccc(NC(=O)CC2Oc3ccc(C)cc3NC2=O)c1 (centres undefined),-11%,15%,nt,-3%,nt
CC(=O)N1CCN(c2ccc([N+](=O)[O-])c(NCC3CCCO3)c2)CC1 (centres undefined),-1%,14µM*,-2%,0%,1
Cc1ccc(C)c2[nH]c(=O)c(CN(CCN3CCCC3)C(=O)Nc3cccc(Cl)c3)cc12,1%,-17%,14µM*,-17%,2
COc1ccc(/C=C\c2onc(C)c2S(=O)(=O)N2CCC(C(=O)Nc3ccc(Cl)cc3)CC2)cc1,?,-1%,nt,-25%,nt
CN(C)NC(=S)Nc1cccc(C(F)(F)F)c1,9%,-9%,3%,-5%,8
Clc1ccc(Nc2ccc(-n3ccnc3)nn2)cc1Cl,?,1%,-7%,13µM*[quencher],0
CN1CCN(C(=O)c2ccc3c(c2)N(Cc2ccccc2)CCS3)CC1,nt,nt,-5%,nt,2
O=C(CN1CCN(c2ccc(O)cc2)CC1)Nc1cc(S(=O)(=O)N2CCCCC2)ccc1Cl,-1%,?,56µM*,?,-7
COC(=O)NC(c1ccccc1)C(C(=O)OC)C(=O)OC (centres undefined),-17%[11.6 µM],-8%[11.5 µM],6%,-12%[11.6 µM],-31*
O=C(CN1C(=O)CC(c2ccc(F)cc2)=Nc2ccccc21)NCc1ccccc1Cl,-9%,4%,nt,2%,nt
CC(/C=N/NC(=O)c1ccncc1)=C\c1ccc(C(C)C)cc1,?,20µM*,10%,-21%,2
CCOc1ccc(/C=C2\SC(=S)N(Nc3ccccc3)C2=O)cc1OC,-8%,?,?,-20%,-1
Cc1cc(Sc2ncnc(N)c2[N+](=O)[O-])ncn1,-2%,?,50µM*,?,5
CCOC(=O)c1c(NC(=O)CCCOc2ccc(C(C)(C)C)cc2)sc2c1CCC2,7%,?,nt,-25%,nt
Cc1cc(Br)ccc1NC(=O)C1(S(=O)(=O)c2ccc(Cl)cc2)CC1,-9%,-9%,nt,?,nt
COCCn1c(NC(=S)NC(=O)C2CC2)cc(=O)[nH]c1=O,-5%,-10%,22µM*,0%,-10
COC(=O)c1c(-c2ccc(Cl)cc2)noc1N1CCN(c2cccc(OC)c2)CC1,7%,-15%,nt,-15%,nt
Cc1cc(C)c(S(=O)(=O)/N=C2/C=C(Sc3ncn[nH]3)C(=O)c3ccccc32)cc1C,-1%,3%,1µM*,4%,-96*
CC1CN(c2oc(-c3ccccc3Cl)nc2C#N)CC(C)O1 (centres undefined),6%,-8%,6%,0%,0
Cc1c(C(=O)N2CCCC2)oc2c1-c1nn(CC(=O)NC(C)c3ccccc3)cc1CC2 (centres undefined),8%,?,nt,-6%,nt
Clc1ccccc1Cn1c(/C=C/c2ccco2)nc2ccccc21,-21%,?,50µM*,-7%,0
COc1ccc(OC)c(/C=N/NC(=O)c2cc3c(OC)cccc3[nH]2)c1,4%,nt,-1%,?,-2
Cn1c(=O)c2cc(C(=O)N3CCN(c4ccc(Cl)cc4)CC3)sc2c2ccccc21,3%,-13%,nt,-16%,nt
